Test results published in ChEMBL document CHEMBL4513135, “CO-ADD screening of IQOG CSIS (Spain) compounds”.
Entries with a potency or affinity are not part of this list.

System: Staphylococcus aureus
Conditions: Concentration 32 ug.mL-1; ASSAY_TEST Inhibition of Bacterial Growth; detection method Absorption (OD600); MEDIA CAMHB; plate type 384well; NBS; CORNING #3640; time 18 hr

Row | Structure (SMILES) | Inhibition [%]
1 | CCOC(=O)/C(=C\c1ccccc1)C(=O)c1ccccc1 | 9.55
2 | O=C(N/N=C/c1ccc([N+](=O)[O-])cc1)c1cc2ccccc2[nH]1 | 11.24
3 | N#CC1=C(N)Oc2ccc3ccccc3c2C1c1ccccc1[N+](=O)[O-] (stereo unspecified) | 40.78
4 | Cl.ClCCCN1CCCC1 | 23.18
5 | Cn1c(C(=O)N2CCOCC2)cc2cc(OCCCC3CCN(Cc4ccccc4)CC3)ccc21 | 23.07
6 | O=C(NNCc1ccco1)c1cc2ccccc2[nH]1 | -6.59
7 | CCOC(=O)c1c(C)[nH]c2ccc(OC)cc12 | -4.64
8 | Cn1ccnc1C1c2ccc3ccccc3c2Oc2nc3c(c(N)c21)CCCCC3 (stereo unspecified) | 17.85
9 | CC#CCN(C)Cc1cc2cc(OCc3ccccc3)ccc2n1C.O=C(O)C(=O)O | 7.01
10 | COc1cccc(C2C(C#N)=C(N)Oc3ccc4ccccc4c32)c1 (stereo unspecified) | 40.42
11 | O=C1SC(SCc2ccccc2)=NC1=Cc1ccccc1 | 6.82
12 | COc1ccc(-c2cc(-c3ccccc3)c(C#N)c(N)n2)cc1 | 10.32
13 | Cc1ccc(CNNC(N)=O)cc1.Cl | 4.52
14 | CCOC(=O)C1=C(C)NC(N)=C(C#N)C1c1ccc(OC)cc1 (stereo unspecified) | 20.75
15 | C=C1CN(C)c2c(C#N)cc(C#N)c(=N)n21 | 13.03
16 | CC(C)(C)OC(=O)Nc1ccc(Cl)cn1 | 37.58
17 | N#Cc1c(N)nc(NCCCCC2CCN(Cc3ccccc3)CC2)c(C#N)c1-c1ccccc1 | 9.74
18 | Cc1[nH]c2ccc(OCc3ccccc3)cc2c1C(=O)NN | 3.15
19 | COc1ccc(-c2cc(-c3cc4ccc(F)cc4nc3Cl)cc(=O)[nH]2)cc1 | 24.97

Row | Structure (SMILES) | Inhibition [%]
20 | CN(C)c1ccc(C(=NNC(=O)c2cc3ccccc3[nH]2)c2ccc(N(C)C)cc2)cc1 | -9.28
21 | C=CCNc1nc(N)c(C#N)cc1C#N | 40.4
22 | N#Cc1c(N)nc(N2CCOCC2)c(C#N)c1-c1ccccc1 | 7.58
23 | C#CCN(C)Cc1cc2cc(OCCCCC3CCN(Cc4ccccc4)CC3)ccc2n1C.Cl | 41
24 | O=C(NCc1ccccc1)c1cc2ccccc2[nH]1 | 5.56
25 | Nc1c2c(nc3c1CC(c1c(Cl)cccc1Cl)C(=O)N3)CCCC2 (stereo unspecified) | 22.21
26 | C#CCNc1ccc(Cl)nn1 | 21.22
27 | CCOC(=O)c1c[nH]c2ccc(OCc3ccccc3)cc12 | 5.22
28 | CC(=O)N1CC(=O)NC1=S | 18.21
29 | CCOC(=O)c1cc2cc(O)ccc2n1C(=O)OC(C)(C)C | 5.1
30 | C#CCN(C)Cc1cc2cc(OCc3ccc(OC)c4ncccc34)ccc2n1C | 3.95
31 | COc1ccc(C2C(C#N)=C(N)Oc3[nH]nc(C)c32)cc1 (stereo unspecified) | 4.82
32 | C#CCNc1cccc(F)n1 | 34.2
33 | N#Cc1c(N)nc(NCc2ccccc2)c(C#N)c1-c1ccccc1 | -2.03
34 | N#CC1(Br)C(=N)Oc2ccc3ccccc3c2C1c1cccc([N+](=O)[O-])c1 (stereo unspecified) | 22.75
35 | CN1C/C(=C\Cl)n2c1c(C#N)c(-c1ccccc1)c(C#N)c2=O | 14.24
36 | N#Cc1cc(Br)cc(Br)c1N | 3.71
37 | Nc1ccccc1C(=O)N/N=C/c1c[nH]c2ccccc12 | 7.31
38 | NNC(=O)c1cc2ccccc2n1Cc1ccccc1 | -21.85

System: Escherichia coli
Conditions: Concentration 32 ug.mL-1; ASSAY_TEST Inhibition of Bacterial Growth; detection method Absorption (OD600); MEDIA CAMHB; plate type 384well; NBS; CORNING #3640; time 18 hr

Row | Structure (SMILES) | Inhibition [%]
39 | CCOC(=O)/C(=C\c1ccccc1)C(=O)c1ccccc1 | 10.95
40 | O=C(N/N=C/c1ccc([N+](=O)[O-])cc1)c1cc2ccccc2[nH]1 | 10.51
41 | N#CC1=C(N)Oc2ccc3ccccc3c2C1c1ccccc1[N+](=O)[O-] (stereo unspecified) | -6.45
42 | Cl.ClCCCN1CCCC1 | 5.15
43 | Cn1c(C(=O)N2CCOCC2)cc2cc(OCCCC3CCN(Cc4ccccc4)CC3)ccc21 | -10.59
44 | O=C(NNCc1ccco1)c1cc2ccccc2[nH]1 | -6.94
45 | CCOC(=O)c1c(C)[nH]c2ccc(OC)cc12 | 0.02
46 | Cn1ccnc1C1c2ccc3ccccc3c2Oc2nc3c(c(N)c21)CCCCC3 (stereo unspecified) | -12.42
47 | CC#CCN(C)Cc1cc2cc(OCc3ccccc3)ccc2n1C.O=C(O)C(=O)O | 5.45
48 | COc1cccc(C2C(C#N)=C(N)Oc3ccc4ccccc4c32)c1 (stereo unspecified) | -5.36
49 | O=C1SC(SCc2ccccc2)=NC1=Cc1ccccc1 | 1.82
50 | COc1ccc(-c2cc(-c3ccccc3)c(C#N)c(N)n2)cc1 | -23.38
51 | Cc1ccc(CNNC(N)=O)cc1.Cl | 6.79
52 | CCOC(=O)C1=C(C)NC(N)=C(C#N)C1c1ccc(OC)cc1 (stereo unspecified) | -7.34
53 | C=C1CN(C)c2c(C#N)cc(C#N)c(=N)n21 | -14.43
54 | CC(C)(C)OC(=O)Nc1ccc(Cl)cn1 | -2.82
55 | N#Cc1c(N)nc(NCCCCC2CCN(Cc3ccccc3)CC2)c(C#N)c1-c1ccccc1 | -1.09
56 | Cc1[nH]c2ccc(OCc3ccccc3)cc2c1C(=O)NN | -5.77
57 | COc1ccc(-c2cc(-c3cc4ccc(F)cc4nc3Cl)cc(=O)[nH]2)cc1 | -19.12

Row | Structure (SMILES) | Inhibition [%]
58 | CN(C)c1ccc(C(=NNC(=O)c2cc3ccccc3[nH]2)c2ccc(N(C)C)cc2)cc1 | -3.28
59 | C=CCNc1nc(N)c(C#N)cc1C#N | -12.52
60 | N#Cc1c(N)nc(N2CCOCC2)c(C#N)c1-c1ccccc1 | 0.53
61 | C#CCN(C)Cc1cc2cc(OCCCCC3CCN(Cc4ccccc4)CC3)ccc2n1C.Cl | -14.71
62 | O=C(NCc1ccccc1)c1cc2ccccc2[nH]1 | 8.05
63 | Nc1c2c(nc3c1CC(c1c(Cl)cccc1Cl)C(=O)N3)CCCC2 (stereo unspecified) | 31.42
64 | C#CCNc1ccc(Cl)nn1 | -28.17
65 | CCOC(=O)c1c[nH]c2ccc(OCc3ccccc3)cc12 | 6.31
66 | CC(=O)N1CC(=O)NC1=S | 15.12
67 | CCOC(=O)c1cc2cc(O)ccc2n1C(=O)OC(C)(C)C | 10.33
68 | C#CCN(C)Cc1cc2cc(OCc3ccc(OC)c4ncccc34)ccc2n1C | -18.67
69 | COc1ccc(C2C(C#N)=C(N)Oc3[nH]nc(C)c32)cc1 (stereo unspecified) | 6.91
70 | C#CCNc1cccc(F)n1 | -22.48
71 | N#Cc1c(N)nc(NCc2ccccc2)c(C#N)c1-c1ccccc1 | -5.8
72 | N#CC1(Br)C(=N)Oc2ccc3ccccc3c2C1c1cccc([N+](=O)[O-])c1 (stereo unspecified) | -22.9
73 | CN1C/C(=C\Cl)n2c1c(C#N)c(-c1ccccc1)c(C#N)c2=O | -33.76
74 | N#Cc1cc(Br)cc(Br)c1N | 14.62
75 | Nc1ccccc1C(=O)N/N=C/c1c[nH]c2ccccc12 | 5.27
76 | NNC(=O)c1cc2ccccc2n1Cc1ccccc1 | -14.39
